This note sets out measurements from PubChem BioAssay (NCI).

The nature of test [1]: NCI Yeast Anticancer Drug Screen. Data for the rad50 strain (AID 155).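 Note: 0% = growth of vehicle-only cultures of the same strain.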 Particulars: S. cerevisiae rad50 strain growth inhibition; at 50.0 µM; stronger effect = higher value. Put shortly: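 Compounds were tested on a yeast strain with an engineered DNA damage repair alteration; the reported value is growth inhibition normalised to vehicle treatment.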
Test [2] can be described thus: NCI Yeast Anticancer Drug Screen. Data for the mec2-1 strain (AID 157). Particulars: S. cerevisiae mec2-1 strain, at 50.0 µM, stronger effect = higher value. Put shortly: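 Compounds were applied to mec2-1 yeast cells. Their growth was then compared with that of vehicle-treated cultures to give growth inhibition.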
A short description of test [3]: NCI Yeast Anticancer Drug Screen. Data for the sgs1 mgt1 strain (AID 161).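 Note: 0% = growth of cultures given vehicle only.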 Conditions: S. cerevisiae sgs1 mgt1 strain, at 50.0 µM, stronger effect = higher value. Summed up: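 Percent growth inhibition was derived by comparing compound-exposed mutant yeast with vehicle-exposed cultures. The strain carries alterations in DNA damage repair.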
The nature of test [4]: NCI Yeast Anticancer Drug Screen. Data for the cln2 rad14 strain (AID 165).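 Note: 0% = growth equal to vehicle treated cultures.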 Conditions: S. cerevisiae cln2 rad14 strain, at 50.0 µM, stronger effect = higher value. Put shortly:
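Strain: cln2 rad14 yeast, altered in cell cycle control and DNA damage repair. Read-out: growth inhibition vs vehicle.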

A short description of test [5]: NCI Yeast Anticancer Drug Screen. Data for the bub3 strain (AID 167). Conditions: S. cerevisiae bub3 mutant strain, at 50.0 µM, stronger effect = higher value. Put shortly:
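Growth of a checkpoint-deficient yeast mutant is measured after compound exposure. Values represent inhibition relative to vehicle.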

The nature of test [6]: NCI Yeast Anticancer Drug Screen. Data for the mlh1 rad18 strain (AID 175). Conditions: S. cerevisiae mlh1 rad18 strain growth inhibition; at 50.0 µM; stronger effect = higher value. Summed up: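 A repair-deficient yeast strain is exposed to test compound, and growth is scored relative to vehicle-treated controls.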

About 79,000 compounds went through this panel and 15% of them were active in at least one assay; those are over-represented in the sample as a whole. Unmarked numbers belong to inactive results. Activity calls are given as the source filed them. Cut-off read from the data, not from the text of the source: active = growth inhibition above about 70%; inactive = the rest.

As for `O=C1C2Cc3ccccc3CN2C(=O)N1CCN1CCOCC1` (stereo not drawn), the growth inhibition in test [1] is 7.25%; in test [2] it was -21.8%; in test [3], -4.15%; in test [4] it was 12.8%; in test [5], 3.25%; in test [6], 22.6%.
As for `OCCCN1CCCCC1`, the growth inhibition in test [1] is -2.7%; in test [2] it was -13.6%; in test [3] it was 1.05%; in test [4] it was 15.8%; in test [5], -1%; in test [6] it was 3.95%.
Turning to `[N-]=[N+]=CC(=O)C1OC1c1ccc(Br)cc1` (stereo not drawn), the growth inhibition was 11.8% in test [1]; 15.3% in test [2]; 22.9% in test [3]; 24.4% in test [4]; -0.25% in test [5]; 33.1% in test [6].
`NC(=O)CSc1ccccc1`: the growth inhibition is 8% in test [1]; 2.1% in test [2]; 9.8% in test [3]; 10.1% in test [4]; -4.5% in test [5]; -8.6% in test [6].
On to `CC1=C(C(=O)NNC(=O)C[N+](C)(C)C)CC(C(=O)NNC(=O)C[N+](C)(C)C)=C(C)N1`, for which the growth inhibition in test [1] is -12.4%; in test [2], -21.1%; in test [3] it was -10.9%; in test [4] it was -31.2%; in test [5], -13.2%; in test [6] it was -39.9%.
In the case of `OCC(O)C(O)C(O)C(O)/C=N\Nc1ccccc1` (stereo not drawn), the growth inhibition in test [1] was 43.3%; in test [2], 67%; in test [3], 62.8%; in test [4] it was 34.1%; in test [5] it was 81% (active); in test [6], 89.1% (active).
With `O=C(O)COc1cc2c(cc1Cc1ccc3c(c1)OCO3)OCO2`, the growth inhibition in test [1] is 2.5%; in test [2], 13.1%; in test [3], 0.25%; in test [4], 1.15%; in test [5] it was 10.3%; in test [6], 8.35%.
Turning to `O=C(C[N+](=O)[O-])OCc1ccccc1`, the growth inhibition in test [1] was 14.8%; in test [2] it was 22.8%; in test [3] it was 6.4%; in test [4], -18.1%; in test [5], -0.4%; in test [6], 4.65%.
With `Nc1cc2c(cc1Cl)-c1cc(Cl)ccc1C2=O`, the growth inhibition was 5.7% in test [1]; -9.65% in test [2]; -2.2% in test [3]; -24.4% in test [4]; -8.5% in test [5]; -8.5% in test [6].
As to `Cc1cc2nc(CC(O)c3nc4cc(C)c(C)cc4[nH]3)[nH]c2cc1C` (stereo not drawn), the growth inhibition in test [1] is 6.9%; in test [2], -12.9%; in test [3], -5.1%; in test [4], 5.1%; in test [5], -4.9%; in test [6] it was 5.8%.
As for `Cc1cc(C)c2cnnn2n1`, the growth inhibition was 10.1% in test [1]; -14.1% in test [2]; 0.6% in test [3]; 15.4% in test [4]; -21.1% in test [5]; -2.75% in test [6].
Turning to `CN(C)Cc1cc(Cl)c(O)c(CN(C)C)c1`, the growth inhibition in test [1] was -17.6%; in test [2], -43.5%; in test [3], -38.4%; in test [4], 23.7%; in test [5], -30.6%; in test [6] it was 15.1%.
With `CCOC(=O)/N=[N+](\[O-])c1ccccc1`, the growth inhibition in test [1] is 64.5%; in test [2] it was 46.9%; in test [3] it was 57.6%; in test [4], 11.9%; in test [5], 41.5%; in test [6], 86.8% (active).
Regarding `COC1/C=C\OC2(C)Oc3c(C)c(O)c4c(c3C2=O)C(=O)C(Br)=C(NC(=O)/C(C)=C\C=C/C(C)C(O)C(C)C(O)C(C)C(OC(C)=O)C1C)C4=O` (stereo not drawn), the growth inhibition in test [1] is 16.1%; in test [2], 13.8%; in test [3], 22.4%; in test [4] it was 22.2%; in test [5] it was 14.8%; in test [6] it was 20.5%.
Regarding `O=C1/C(=C/c2ccco2)SC(=S)N1C1c2ccccc2Oc2ccccc21`, the growth inhibition is 25% in test [1]; 6.65% in test [2]; 67.2% in test [3]; 45.6% in test [4]; -0.4% in test [5]; 24.8% in test [6].
For `CCOCC1OCCCO1`, the growth inhibition in test [1] was -13.5%; in test [2] it was 12.4%; in test [3] it was 1.6%; in test [4], -9.85%; in test [5], -10%; in test [6], 7.15%.
For `CC(=O)OCCOC1c2ccccc2-c2ccccc21`, the growth inhibition in test [1] was 7.1%; in test [2], -2.75%; in test [3] it was 18.2%; in test [4], 18.6%; in test [5] it was 25.3%; in test [6] it was 13.8%.
Consider `Nc1nc2nn(-c3ccc(C(=O)NC(CCC(=O)O)C(=O)O)cc3)nc2c(=O)[nH]1` (stereo not drawn), for which the growth inhibition in test [1] was 7.05%; in test [2], 2.75%; in test [3] it was 12.9%; in test [4], 30.5%; in test [5] it was 9.05%; in test [6], -1.4%.
With `C[n+]1ccc(/C(C#N)=N/O)cc1`, the growth inhibition in test [1] was -16.4%; in test [2], -39.9%; in test [3], -20.6%; in test [4] it was 20.6%; in test [5] it was -25.8%; in test [6], -28.9%.
As for `Nc1nc(N)c2nnsc2n1`, the growth inhibition in test [1] was 13.7%; in test [2], -5.05%; in test [3], 13.3%; in test [4], 16.6%; in test [5] it was 14.4%; in test [6], 2.9%.
Regarding `CSc1nc(NC2OCC(O)C(O)C2O)cc(=O)[nH]1` (stereo not drawn), the growth inhibition is 7.75% in test [1]; -0.95% in test [2]; 10.8% in test [3]; -2.25% in test [4]; -13.8% in test [5]; 1.3% in test [6].
Consider `CC(C)Nc1nc(N)nc(N)n1`, for which the growth inhibition in test [1] was -11.1%; in test [2], -17.6%; in test [3], 2%; in test [4], -20.1%; in test [5], -17.6%; in test [6], -5.2%.
Consider `Cc1ccc(S(=O)(=O)NC(=O)C2S(=O)(=O)OCCOS2(=O)=O)cc1`, for which the growth inhibition was -2.75% in test [1]; 4.15% in test [2]; -7.1% in test [3]; -1.85% in test [4]; -11.3% in test [5]; -16.4% in test [6].
Turning to `O=c1cc(-c2ccccc2F)[nH]c2ccc(N3CCCC3)cc12`, the growth inhibition is 13.6% in test [1]; 6.2% in test [2]; 25.5% in test [3]; 0.65% in test [4]; 22.3% in test [5]; 23.6% in test [6].
On to `Nc1nc(=O)n(C2CC(O)C(CO)O2)cc1I` (stereo not drawn), for which the growth inhibition in test [1] is -43.3%; in test [2] it was 1%; in test [3], 7.55%; in test [4], -17.2%; in test [5], -0.8%; in test [6], 11.2%.
On to `O=C(Cc1cccc(CC(=O)c2ccccc2)n1)c1ccccc1`, for which the growth inhibition was 9.25% in test [1]; -4.75% in test [2]; 18.5% in test [3]; -52.2% in test [4]; -43% in test [5]; 10.4% in test [6].
As for `CS(=O)(=O)OCCCCCCCCCCCC1C=CCC1` (stereo not drawn), the growth inhibition in test [1] is 10.3%; in test [2] it was -32.4%; in test [3], 5.15%; in test [4], 11.8%; in test [5], -8.25%; in test [6] it was 3.1%.
Consider `C=C(C)C(=O)OC1C[C@H](COC(C)=O)C2CC=C(CO)C2C2OC(=O)C(=C)[C@H]12` (stereo partly drawn), for which the growth inhibition is 16.9% in test [1]; 15.1% in test [2]; 10.2% in test [3]; -1.25% in test [4]; -1.25% in test [5]; 25.1% in test [6].
Turning to `OCC[N-]CC[N-]CCO.[Cl][Co][Cl]`, the growth inhibition is 27.8% in test [1]; 32.1% in test [2]; 32.7% in test [3]; 22.9% in test [4]; 36.6% in test [5]; 35.2% in test [6].
Consider `O=C(O)c1cccc(Br)c1[N+](=O)[O-]`, for which the growth inhibition in test [1] is -19.9%; in test [2], -7.9%; in test [3], -26.6%; in test [4], -36.1%; in test [5] it was -8.1%; in test [6], -5.9%.
Take `CC(O)C(C)C(N)C(=O)O` (stereo not drawn): the growth inhibition in test [1] is 3.7%; in test [2], 2%; in test [3] it was -1.05%; in test [4], -0.85%; in test [5] it was -0.3%; in test [6], 18.4%.
Consider `C(=C1\COC(c2ccccc2)=N1)/c1ccc2c(c1)OCO2`, for which the growth inhibition in test [1] was -13.2%; in test [2] it was 14.8%; in test [3], 13.8%; in test [4] it was -19.6%; in test [5], -5%; in test [6], 26.9%.
For the compound `O=C(Nc1ccc([N+](=O)[O-])cc1Cl)c1ccc(C(=O)Nc2ccc([N+](=O)[O-])cc2Cl)cc1`, the growth inhibition in test [1] is -6.4%; in test [2], -1.75%; in test [3], -1.85%; in test [4], 31.3%; in test [5], 1.95%; in test [6] it was 0.55%.
Turning to `COc1ccc(C2=C/C(=C/c3cccs3)C(=O)O2)cc1`, the growth inhibition was -14.2% in test [1]; 1.45% in test [2]; -0.15% in test [3]; -36.9% in test [4]; 3.75% in test [5]; 0.15% in test [6].
For `Cn1cnc([N+](=O)[O-])c1Sc1nc2ccccc2[nH]1`, the growth inhibition is -16.4% in test [1]; -10.3% in test [2]; -12.2% in test [3]; 3.65% in test [4]; -30.6% in test [5]; -19.1% in test [6].
On to `CC1CS(=O)(=O)CC(C)S1(=O)=O` (stereo not drawn), for which the growth inhibition was -8.6% in test [1]; -1.55% in test [2]; -5.95% in test [3]; -4.3% in test [4]; 14.7% in test [5]; -7.05% in test [6].
Regarding `COc1ccc(/C=C/C2=CC(=O)CC(/C=C/c3ccc(OC)c(OC)c3)C2)cc1OC` (stereo not drawn), the growth inhibition in test [1] is 45%; in test [2], 46.5%; in test [3], 28.9%; in test [4], 49.6%; in test [5] it was 58.6%; in test [6], 43.9%.
For the compound `c1cc(Nc2ccncc2)ccn1`, the growth inhibition was 23.6% in test [1]; -13% in test [2]; -1.9% in test [3]; 6.2% in test [4]; 0.15% in test [5]; 19.9% in test [6].
